In PubChem BioAssay AID1745850 (National Center for Advancing Translational Sciences (NCATS), 2022):
About 260 (12%) of roughly 2,100 compounds were called active. Roughly 58% stayed inconclusive and do not appear here. Calls follow the shape of the dose curve; as a rule, active = well fitted cell-killing curve with a large enough effect; inconclusive = small, poorly fitted or top-dose-only effect, or effect the other way; inactive = flat fitted curve, though single readings scatter. Some of the results follow.

Assay: Viability Counterscreen for Confirmatory qHTS for Inhibitors of ATXN expression; also: nearly all actives have a fitted effect of over 50% in size
Conditions: HEK-293 ATXN2-luc cells viability, CellTiter-Fluor, 24 h; activity change, negative = cytotoxicity: at the top concentration
From the text: PI: Daniel Scoles Ph.D. University of Utah School of Medicine, Salt Lake City, Utah MLPCN Grant: NS073009 Spinocerebellar ataxia type 2 (SCA2) is a multisystem neurodegenerative disease caused by a dominantly acting mutation leading to expansion of a polyQ domain in the ataxin-2 protein (ATXN2). SCA2 patients develop progressive ataxia and later lose function in other neuronal systems. Prominent parkinsonian signs develop in some patients. Like many neurodegenerative disorders, no symptomatic or disease-modifying treatments are known. The primary objective of the proposed research is to identify compounds inhibiting ATXN2 expression and to test them for efficacy in SCA2 mouse models. We have developed a cell-based assay paired with an in vivo mouse model using identical luciferase expression constructs. This approach takes advantage of an ATXN2-luciferase transgene, with the luciferase gene flanked by the upstream and downstream portions of the ATXN2 gene. Here we describe a 5-7 dose quantitative high thoroughput screen (qHTS) for compounds lowering ATXN2 expression. We screened the NIH Molecular Libraries Small Molecule Repository (MLSMR) and NCGC's mechanistically annotated (MIPE) and drug repurposing (NPC) collections of compounds for lowering expression of an ATXN2-luciferase reporter in HEK-293 cells. The assay is a multiplexed cell viability assay to ensure target reduction in the absence of cytotoxicity. Secondary qHTS assays included a CMV-luciferase reporter expressed in HEK-293 cells as well as a biochemical assay using recombinant luciferase to detect inhibitors of the reporter enzyme. Compounds that inhibit ATXN2 expression but is not cytotoxic were selected for confirmatory and secondary screens.
PROTOCOL TABLE (as described by Inglese J, Shamu CE and Guy RK. 2007) SEQUENCE No. (e.g., 1, 2, 3, etc.); […] (e.g., Cells, Incubation, Reagent, etc.); VALUE; DESCRIPTION. 1; Cells; 4 uL; white, solid bottom, 1536-well Greiner assay plate. 2; Incubation; 2 hr; 37 degree C in 5% humidified CO2. 3; Compounds; 23 nL; Kalypsis pintool (Wako USA) equipped with a 1536-well pin head. 4; Incubation; 24 hr; 37 degree C in 5% humidified CO2. 5; Reagent; 1 uL; Gly-Phe-7-Amino-4-trifluoromethylcoumarin. 6; Incubation; 30 min; 37 degree C in 5% humidified CO2. 7; Detection; Fluorescence; ViewLux plate reader (PerkinElmer). 8; Reagent; 3 uL; SteadyGlo luciferase solution (Promega). 9; Incubation; 5 min; room temperature. 10; Detection; Luminescence; ViewLux plate reader (PerkinElmer). NOTES (numbers refer to Sequence numbers above) 1. S2 cells expressing ATXN2-luciferase reporter were suspended in phenol-red free DMEM and dispensed in assay plates using a Multidrop Combi dispenser (Thermo Fisher Scientific). Wells containing medium only were plated on each plate, and values were used to normalize (100% inhibition) in the luciferase and CellTiter-Fluor assays. 2. Assay plates were incubated. Evaporation was prevented by covering assay plates with metal lids containing holes to allow gas diffusion. 3. Compounds were added in a dose response manner with the final concentrations of 57, 11.4, 2.28, 0.46, 0.091, 0.018, 0.0037 uM. Vehicle-only plates, with DMSO being pin-transferred to columns 5-48, were inserted uniformly at the beginning and the end of each library to monitor and record any shifts in assay performance. 5. 125 uM Gly-Phe-7-Amino-4-trifluoromethylcoumarin (MP Biomedicals) working concentration was used at a final concentration of 25 uM. 7. To assess cell viability; the assay plates were read using the ViewLux high-throughput CCD imager (PerkinElmer), wherein single end-point fluorescence measurement was acquired (excitation 405/10; emission 540/25 nm). 8. Detection reagent SteadyGlo Luciferase (Promega) was added to the assay plate. 10. Luminescence is then measured on the ViewLux imager equipped with a clear emission filter using a 2 sec exposure. […]
Potency is read from the fitted curve at half-maximal effect.

Compound | Potency | activity change, negative = cytotoxicity
CCC1(OC(=O)CN)C(=O)OCc2c1cc1n(c2=O)Cc2cc3ccccc3nc2-1 (stereo not drawn) | – | 0.438% (inactive)
C1=NCCc2c1[nH]c1ccccc21 | – | -16.8% (inactive)
CCCCCn1c(NC(=O)c2ccco2)c(C(=O)OCC)c2nc3ccccc3nc21 | 28.2 µM (active) | –
N#Cc1c(Br)n(C2OC(CO)C(O)C2O)c2ncnc(N)c12 (stereo not drawn) | – | -19.5% (inactive)
COC1C(O)C(C)OC(OC2C(Oc3cccc4c(O)c5c(=O)oc6ccc(C)c7c(=O)oc(c34)c5c67)OC(C)C(O)C2O)C1O (stereo not drawn) | – | 9.42% (inactive)
O=c1[nH]c2ccccc2n1C1CCN(C(CCc2ccccc2)c2nnnn2C2CCCC2)CC1 (stereo not drawn) | 22.4 µM (active) | –
Cc1cccc(-n2c(/C=C/c3ccc([N+](=O)[O-])o3)nc3ccccc3c2=O)c1 | 7.08 µM (active) | –
Cc1ccc(/C=C2\C(=O)NC(=S)N(c3ccccc3F)C2=O)s1 | 8.91 µM (active) | –
CCOC(=O)c1c(N)n(CCN2CCCCC2)c2nc3ccccc3nc12 | – | 4.3% [at 57.5 µM] (inactive)
C#CCCC[C@@H]1OC(=O)CNC(=O)C([C@@H](C)CC)NC(=O)[C@@H]2CCCN2C(=O)C([C@@H](C)CC)OC(=O)[C@H](Cc2ccccc2)N(C)C(=O)[C@H](C(C)C)NC(=O)C1(C)C (stereo partly drawn) | 22.4 µM (active) | –
CCCCCCC(=O)N/N=C/c1c(O)n(CCCC)c(=S)[nH]c1=O | – | -27.8% [at 57.5 µM] (inactive)
NC(Cc1ccc(Cl)cc1)c1csc(Nc2ccccn2)n1 (stereo not drawn) | 25.1 µM (active) | –
COC(=O)c1nc(-c2ccc3c(n2)C(=O)C(N)=C(OC)C3=O)c(N)c(-c2ccc(OC)c(OC)c2O)c1C | 15.8 µM (active) | –
O=C(Nc1ccc(OC(=O)N2CCCCC2)cc1)N1CCOCC1 | – | -9.64% [at 57.5 µM] (inactive)
CCn1c(O)c(/C=N/NC(=O)c2ccccc2)c(=O)n(CC)c1=S | – | -20.6% [at 57.5 µM] (inactive)
CC(=O)OC1(C)CC(C)C(=O)C(C(O)CC2CC(=O)NC(=O)C2)C1 (stereo not drawn) | – | -36.1% (inactive)
CC[C@@]1(O)C(=O)OCc2c1cc1n(c2=O)Cc2cc3c(NC(=O)CN)cccc3nc2-1 | – | 11.8% (inactive)
O=[N+]([O-])c1oc2ccc3ccccc3c2c1CCO | 28.2 µM (active) | –
COc1ccc(CCNCc2ccc(F)cc2)cc1OC | – | -5.15% (inactive)

Compound | Potency | activity change, negative = cytotoxicity
COC(=O)C(O)(c1ccc(NC(=S)NC(=O)c2ccc(Cl)cc2Cl)c(C)c1)C(F)(F)F (stereo not drawn) | – | -15.9% (inactive)
c1ccc2sc(N3CCNCC3)nc2c1 | – | -9.18% [at 57.5 µM] (inactive)
O=C(NN=Cc1ccc(N(CCCl)CCCl)cc1)c1cc(=O)[nH]c(=O)[nH]1 | – | -23.7% [at 57.5 µM] (inactive)
COc1cccc2c1C(=O)c1c(O)c3c(c(O)c1C2=O)CC(O)(C(C)=NO)CC3OC1CC(N)C(O)C(C)O1 (stereo not drawn) | 17.8 µM (active) | –
C[C@]12CC[C@H](O)C[C@H]1CC[C@@H]1C2CC[C@]2(C)[C@@H](C3=CC(=O)OC3)[C@@H](O)C[C@]12O (stereo partly drawn) | – | -28.4% (inactive)
CCOC(=O)[C@]12Cc3ccsc3[C@H]1N(Cc1ccccc1)C(=O)c1ccccc12 | – | -19.3% (inactive)
Cc1c2ccncc2c(C)c2c1[nH]c1ccccc12 | 22.4 µM (active) | –
C=CCCC[C@@H]1OC(=O)CNC(=O)C([C@@H](C)CC)NC(=O)[C@@H]2CCCN2C(=O)C([C@@H](C)CC)OC(=O)[C@H](Cc2ccccc2)N(C)C(=O)[C@H](C(C)C)NC(=O)C1(C)C (stereo partly drawn) | 3.16 µM (active) | –
CC(C)(C)n1nnnc1C(CCc1ccccc1)N1CCC(n2c(=O)[nH]c3ccccc32)CC1 (stereo not drawn) | 22.4 µM (active) | –
CC(C)CCNC(=O)c1c(N)n(Cc2ccc3c(c2)OCO3)c2nc3ccccc3nc12 | – | -11.5% [at 57.5 µM] (inactive)
N#Cc1cn(C2OC(CO)C(O)C2O)c2ncnc(N)c12 (stereo not drawn) | – | -24.1% (inactive)
COc1ccc(N=Cc2c(O)n(-c3ccc(C)cc3)c(=O)[nH]c2=O)cc1 | – | 0.886% [at 57.5 µM] (inactive)
CCCCCn1c(=O)c(C(=O)NCc2ccccn2)c(O)c2ccccc21 | – | -17.6% (inactive)
Cc1cccc(C)c1-n1nnnc1C(c1cc2ccccc2o1)N1CCC(n2c(=O)[nH]c3ccccc32)CC1 (stereo not drawn) | 8.91 µM (active) | –
O=C1NC(=O)N(CCc2ccc(F)cc2)C(=O)/C1=C/C=C/c1ccccc1 | 11.2 µM (active) | –
CN1C2CCC1/C(=C/c1ccccn1)C(=O)/C2=C\c1ccccn1 | 1.26 µM (active) | –
CCC(C)N1C(=O)/C(=C\c2cnc(N(C)C)nc2)C(=O)NC1=S (stereo not drawn) | – | -15.9% [at 57.5 µM] (inactive)
CC(=NCCc1c[nH]c2ccccc12)c1c(O)n(Cc2ccccc2)c(=O)[nH]c1=O | – | -15% [at 57.5 µM] (inactive)
CSCCC(c1nnnn1-c1c(C)cccc1C)N1CCC2(CC1)C(=O)NCN2c1ccccc1 (stereo not drawn) | 31.6 µM (active) | –
